Assay outcomes (PubChem BioAssay)
Only some compounds are listed: those with a hit (about 6.1% of all), similar ones and a draw of the others.
D1 potentiator: potentiators of human D1 dopamine receptor; AID 504651; HEK293 TREx D1 cells, calcium flux, dopamine EC20 potentiation; potentiation, % at 10 µM; P21728; 360,000 tested, 0.036% active; in the data active = potentiation above about 30%; note: 0% is about no effect
D3 ag: agonists of human D3 dopamine receptor; 410,000 tested, 0.58% active; D3R DiscoveRx beta-arrestin cells, luminescence, 90 min; max activation, %; P35462; in the data active = max activation above about 30%; note: 0% is about no effect
Target sequence (P35462 whole entry, looked up): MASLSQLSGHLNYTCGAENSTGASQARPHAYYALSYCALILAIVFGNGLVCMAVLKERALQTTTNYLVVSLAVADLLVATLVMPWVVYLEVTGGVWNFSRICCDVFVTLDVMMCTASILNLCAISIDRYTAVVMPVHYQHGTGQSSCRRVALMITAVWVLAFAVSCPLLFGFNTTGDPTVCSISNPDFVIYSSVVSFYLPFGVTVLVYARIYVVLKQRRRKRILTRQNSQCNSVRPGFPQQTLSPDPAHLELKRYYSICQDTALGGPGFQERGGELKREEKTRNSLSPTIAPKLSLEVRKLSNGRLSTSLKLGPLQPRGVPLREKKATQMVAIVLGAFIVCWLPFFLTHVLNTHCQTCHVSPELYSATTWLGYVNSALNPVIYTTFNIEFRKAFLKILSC
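Agonist mode: compounds and dopamine controls were applied to plated cells for 90 min at 37 degrees C after an overnight attachment at 1500 cells/well. Luminescent read-out followed 30 - 60 minutes at room temperature with DiscoveRx detection reagent.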
D1 agonist: agonists of human D1 dopamine receptor; HEK293 T-REx D1 cells, calcium flux, agonist mode; activation, % at 2 µM; 360,000 tested, 1% active; AID 504660; in the data active = activation above about 30%; note: 0% is about no effect
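Agonism was scored from calcium flux recorded over 180 s (1 read/s) after pintool compound addition, following a 10-cycle baseline. Cells were inducible force-coupled HEK293 TREx D1, plated overnight at 30 C and loaded with no-wash calcium dye.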
D3 antag: blocks the human D3 dopamine receptor; AID 652054; D3R cells, DiscoveRx beta-arrestin luminescence, antagonist mode; stronger effect = lower value; 360,000 tested, 2.5% active; max response, negative = inhibition, %; P35462; in the data active = max response below about -50%; inconclusive = no clear call, values can overlap the other calls; note: % is set by controls: 0 for no effect and ±100 for the full control effect
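Cells plated overnight at 1500 cells/well, then exposed to library compounds with dopamine controls for 90 minutes at 37 degrees C. DiscoveRx reagent added for 30–60 minutes at room temperature; luminescence read, quantitative HTS format.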
D1 antag: blocks dopamine activation of the human D1 receptor; HEK293 TREx D1 cells, calcium flux, dopamine EC80; stronger effect = lower value; activity change, negative = inhibition, % at 10 µM; 360,000 tested, 3.2% active; AID 504652; P21728; in the data active = activity change below about -30%; note: % is set by controls: 0 for no effect and ±100 for the full control effect
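Cells carrying a force-coupled, tetracycline-inducible human D1 receptor report calcium flux. Each well gets a 10 s baseline, compound with 180 s monitoring, then an EC80 dopamine stimulus with a second 180 s kinetic read.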
Numbers without * were called inactive; ? = inconclusive; · = no result shown.

SMILES	D1 potentiator	D3 ag	D1 agonist	D3 antag	D1 antag
Cc1ccc(S(=O)(=O)NCCc2nnc3ccc(SCc4ccccc4F)nn23)cc1	0	9	-1	·	-3
CCc1ccc(NC(=O)c2cc(=O)c3ccc(C)c(C)c3o2)cc1	0	-18	3	·	-6
O=S(=O)(Cc1ccc(Cl)cc1)N1CCN(Cc2ccc3c(c2)OCO3)CC1	-3	2	1	11	-4
CN(CC1CCCN(CCc2cccc(C(F)(F)F)c2)C1)C(=O)c1ccco1 (stereo unspecified)	11	-13	3	-63*	-40*
Cc1cc(C)nc(/N=C(\N)Nc2ccc(-c3ccccc3)cc2)n1	-2	10	34*	3	0
COC(=O)c1cc(=O)n(CCc2ccc(OC)cc2)c(=Nc2ccc(F)c(Cl)c2)s1	-8	-5	7	-11	-60*
Cc1cccc(OCC(=O)Nc2ccc3c(c2)nc(CCN2CCN(c4ccccn4)CC2)n3C)c1	-8	25	10	1	-31*
c1ccc(C(c2ccccc2)N2CCN(Cc3nc(-c4cnccn4)no3)CC2)cc1	4	-2	2	8	-16
CCOc1ccc(OCC)c(NC(=O)CCc2nc3cccnc3n2-c2ccccc2)c1	-1	-14	2	·	-9
Cn1c(SCC(=O)NCc2ccc(F)cc2)ncc(C(=O)Nc2ccccc2)c1=O	-2	-2	1	8	-2
O=[N+]([O-])c1ccccc1CN1CCN(Cc2ccccn2)CC1	-8	-9	3	-5	10
Cc1ccc(CNc2nc(N)c([N+](=O)[O-])c(NCc3ccccc3)n2)cc1	-5	-6	5	12	1
COc1ccccc1OCC(=O)N(Cc1nc(-c2ccc(Cl)cc2)no1)C(C)C	-5	0	1	31	-35*
Cc1ccccc1S(=O)(=O)Nc1cccnc1	-4	3	1	12	1
COC(=O)c1cc(=O)n(CCc2ccccc2)c(=Nc2ccc(F)cc2)s1	4	-7	0	-19	-16
COc1ccc2c(c1)c1c(c(=O)n(-c3ccccc3C)c(=O)n1CC(=O)Nc1c(C)cccc1C)n2C	-1	-7	0	·	2
NC(=O)c1ccccc1OCC(=O)NS(=O)(=O)c1ccccc1	-1	-2	0	-65*	11
CCCOC(=O)c1ccc(NC(=O)c2cc(OC)c(OC)c(OC)c2Br)cc1	-6	-1	1	13	-36*
COc1ccc(C2NCCc3c2[nH]c2ccccc32)cc1CN1CCc2cc(OC)c(OC)cc2C1C (stereo unspecified)	-5	-12	36*	-12	-54*
CCCS(=O)(=O)c1nc(S(=O)(=O)c2ccc(C)cc2)c(NC)s1	-3	-11	-2	·	-4
CCOc1ccc(NC(=O)C2CCC(C)(C(=O)O)C2(C)C)cc1 (stereo unspecified)	-3	6	2	12	16
O=C(c1cccs1)N(Cc1cccnc1)c1nc2ccc(F)cc2s1	-2	-8	1	·	·
CC(NC(=O)COC(=O)c1ccc(N(C)C)cc1)c1ccccc1 (stereo unspecified)	-8	0	0	9	-70*
COCCNCCCCOc1c(Cl)cc(C)cc1Br	-7	-4	13	-84*	-2
Cc1ccc2cc3cc(C(=O)NCCCN4CCCCCC4)oc3nc2c1	-1	-11	0	-75*	-15
Cc1cc2ccccc2n1CCNC(=O)c1ccccc1	-12	-3	43*	0	-2
O=C(NCCCN1CCN(c2ccccc2F)CC1)C1CCC(=O)N1C1CCCC1 (stereo unspecified)	-7	1	-2	-87*	-7
COc1ccc(OCCCC(=O)Nc2cccc(SC)c2)cc1	8	-9	2	0	-73*
CSCCC(C(=O)Nc1c(C)cccc1C)n1c(-c2ccc(-c3ccccc3)cc2)nc2ccccc21 (stereo unspecified)	·	0	·	1	·
CC(C)(C)n1nnnc1C(c1cccs1)N(Cc1cccnc1)Cc1ccccc1Cl (stereo unspecified)	3	-8	5	-58*	12
